In assay [1] the test system is RET.
Assay [2] has as its system RIPK4.
Assay [3] has as its system RIPK2.
The test system of assay [4] is ROCK1.
The subject of assay [5] is ROCK2.
The subject of assay [6] is RPS6KA5(Kin.Dom.1-N-terminal).
For assay [7], the system named is PRKG1.
The subject of assay [8] is RPS6KA4(Kin.Dom.1-N-terminal).
For assay [9], the system named is RIPK1.
Assay [10] relates to RIOK3.

Where only a bound is given, the exact number is not on record here.
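Further: kd values determined as follow-up on hits from a single-replicate KINOMEscan panel screen.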

For orientation: Kd means the free concentration of one partner at which half of the binding sites on the other are occupied at equilibrium, for simple one-to-one binding. As for `COc1cc2c(Nc3cccc(NC(=O)c4ccccc4)c3)ncnc2cc1OCCCN1CCOCC1` [GSK223810], binding in [1] was characterised by a dissociation constant (Kd) of 110 nM.

On to `O=C(Nc1ccccc1F)NC1CCN(c2ccnc(Nc3ccc(F)cc3)n2)C1` (stereo not drawn) [GSK1379722], for which the Kd in assay [2] was greater than 10000 nM.

Compound `Cl.O=S(=O)(c1cccc(F)c1)c1ccc(Nc2ncnc3cc(Br)sc23)cc1Cl` [GSK306886] displayed a Kd in assay [1] greater than 10000 nM.

`Nc1n[nH]c2nnc(-c3ccccc3)cc12` [SB-517389] had a Kd in assay [1] greater than 10000 nM.

As to `CCc1nc(-c2cccc(N(C)S(=O)(=O)c3ccccc3)c2)c(-c2ccnc(Nc3ccc(N4CCN(C(C)=O)CC4)nc3)n2)s1` [GSK1645895], the Kd in assay [3] came out at 130 nM.

`NC(=O)c1sc(-n2cnc3ccccc32)cc1OCc1ccccc1F` [GSK1024306]: the figures for the Kd in assay [4] and in assay [5] were 460 nM and 470 nM, respectively.

Consider `O=c1cc(N2CCOCC2)nc2n(Cc3cccc(Cl)c3)ccn12` [GSK2296823], for which the Kd in assay [1] was greater than 10000 nM.

`Fc1cccc(COc2ccc(Nc3ncnc4sc(-c5ccc[nH]5)cc34)cc2Cl)c1` [GW707818] gave a Kd in assay [6] greater than 10000 nM.

In the case of `C[C@@H]1CCN(C(=O)CO)C[C@@H]1N(C)c1ncnc2[nH]ccc12`, the Kd in assay [7] and in assay [8] was greater than 10000 nM throughout.

`O=C(Nc1ccccc1)Nc1ccc(Oc2ccc3nccn3n2)cc1` registered a Kd in assay [3] greater than 10000 nM.

Compound `COc1cc2ncnc(Nc3ccc(OCc4ccccc4Br)c(Cl)c3)c2cc1OC.Cl` [GI261590] displayed a Kd in assay [3] of 410 nM.

In turn, `Oc1ccc2ncnc(Nc3ccc(OCc4ccccc4)cc3)c2c1` [GI262866] returned a Kd in [3] of 8.1 nM.

In the case of `Nc1nccc2scc(-c3ccc4c(c3)CCN4C(=O)Cc3cc(F)ccc3F)c12` [GSK2587663], the Kd in assay [9] came out at 570 nM. That is a sub-micromolar value.

Turning to `Nc1nc(-c2ccc3c(N)n[nH]c3c2)cc(N2CCC[C@@H](C(=O)Nc3ccccc3)C2)n1.O=C(O)C(F)(F)F.O=C(O)C(F)(F)F` [GSK2288359], the Kd in assay [10] amounted to 570 nM. That is a sub-micromolar value.

`Cl.Cl.c1ccc(-c2cc3ccncc3cc2OC2CCNCC2)cc1` [GSK1122999]: the Kd turned out to be 130 nM in assay [4] and 180 nM in assay [5].

For the origin of these results see publication PMC5540273 (PLoS ONE, 2017).
